Reference: PubChem BioAssay (NCI)
The panel holds about 83,000 compounds, 20% with a hit somewhere; the sample as a whole holds those more often.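 Growth was measured after 48 h exposure to one concentration of compound in 96-well plates. Values under 10 count as active.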 Values without a mark were called inactive. The source made the active and inactive calls.

Legend:
Test in all cases: NCI-60 one-dose screen, 48 h (100 = growth as untreated, 0 = no growth, -100 = all killed)
Conditions in all cases: 10 µM unless noted
EKVX NSCLC = tested on: EKVX NSCLC
SN12C renal = tested on: SN12C renal
UO-31 renal = tested on: UO-31 renal
TK-10 renal = tested on: TK-10 renal
ACHN renal = tested on: ACHN renal
CAKI-1 renal = tested on: CAKI-1 renal
A498 renal = tested on: A498 renal
MOLT-4 leukemia = tested on: MOLT-4 leukemia
SR leukemia = tested on: SR leukemia
RPMI-8226 leukemia = tested on: RPMI-8226 leukemia
OVCAR-5 ovarian = tested on: OVCAR-5 ovarian
OVCAR-4 ovarian = tested on: OVCAR-4 ovarian
SK-OV-3 ovarian = tested on: SK-OV-3 ovarian
IGROV1 ovarian = tested on: IGROV1 ovarian
HS 578T breast = tested on: HS 578T breast
NCI/ADR-RES ovarian = tested on: NCI/ADR-RES ovarian
T-47D breast = tested on: T-47D breast
OVCAR-8 ovarian = tested on: OVCAR-8 ovarian
OVCAR-3 ovarian = tested on: OVCAR-3 ovarian
CCRF-CEM leukemia = tested on: CCRF-CEM leukemia

Row | SMILES | growth (EKVX NSCLC) | growth (SN12C renal) | growth (UO-31 renal) | growth (TK-10 renal) | growth (ACHN renal) | growth (CAKI-1 renal) | growth (A498 renal) | growth (MOLT-4 leukemia) | growth (SR leukemia) | growth (RPMI-8226 leukemia) | growth (OVCAR-5 ovarian) | growth (OVCAR-4 ovarian) | growth (SK-OV-3 ovarian) | growth (IGROV1 ovarian) | growth (HS 578T breast) | growth (NCI/ADR-RES ovarian) | growth (T-47D breast) | growth (OVCAR-8 ovarian) | growth (OVCAR-3 ovarian) [%] | growth (CCRF-CEM leukemia)
1 | CS(=O)(=O)c1ccc(-c2nc3ccccn3c2C=Nc2ccc(Cl)cc2)cc1 | 100% | 81.6% | 61.4% | 110% | 49.4% | 42.9% | 79.1% | 64.9% | 96.8% | 77.1% | 83.6% | 88.2% | 96.9% | 78.4% | 104% | 62.3% | 65.4% | – | – | –
2 | O=C(NNc1nc2cc(F)ccc2n2c(CN3CC4(COC4)C3)ccc12)c1cnccn1 | 17.6% | 22.4% | 13.7% | 38.9% | 13.7% | 19.3% | -6.2% (active) | 6.4% (active) | 0.659% (active) | – | 38.1% | 33.3% | 15.2% | 18.6% | 65.3% | 22% | 26.2% | 8.35% (active) | 16.1 | –
3 | N#Cc1c(-c2ccc(Cl)cc2)nc(SCc2ccccc2)nc1N1CCNCC1 | 71.6% | 54.9% | 53% | 96% | 47.8% | 53.1% | 79.7% | 52.7% | -24.8% (active) | 23% | 92.1% | 85.2% | 113% | 46.9% | 91.1% | 65.6% | 65.6% | – | 50 | –
4 | COc1cc(/C=C/C(=O)c2ccc(C)cc2)ccc1Oc1nc(NCCO)nc(N2CCOCC2)n1 | 67.8% | 74% | 51.5% | 125% | 55.7% | 50.4% | – | 0.537% (active) | -3.65% (active) | -18.3% (active) | 83.6% | 80.6% | 95.9% | 53.9% | 79.9% | 54.1% | 92.4% | 76.1% | 75.1 | 3.44% (active)
5 | C=CCn1c(SCC(=O)c2ccccc2)nnc1-c1c[nH]c2ccccc12 | 95.8% | 92.7% | 65.7% | 144% | 93.8% | 83.1% | – | 92.8% | 76.5% | 86.6% | 103% | 97.5% | 120% | 88.4% | 97% | 97.4% | 95% | 95.4% | 115 | 91.2%
6 | COc1ccc(Cc2nn(CC(=O)N/N=C/c3ccc(Cl)cc3)c(=O)c3c(C)noc23)cc1 | 88.8% | 66% | 84.9% | 95.5% | 72.7% | 80.8% | 90.5% | 89.7% | 53.9% | 87.4% | 97.3% | 59.2% | – | 82.1% | 22.1% | – | 58.9% | 61.9% | 107 | –
7 | N#Cc1nc(-c2ccccc2)oc1N1CC[C@@H](CO)C1 | 98.5% | 98.1% | 86.3% | 123% | 95.9% | 91.5% | – | 101% | 84.6% | 99.5% | 108% | 101% | 116% | 94.5% | 111% | 102% | 98.1% | 100% | 109 | 93.6%
8 | O=c1[nH]c2ccccc2cc1CSc1ccccc1Nc1nccc(-c2ccc(C(F)(F)F)cc2)n1 | 64.7% | 70.3% | 72.3% | 112% | 48% | 64.4% | 85.5% | 63.5% | 53.7% | 62.6% | 103% | 48.7% | 117% | 67.8% | 68.3% | 63.2% | 66.7% | 38.1% | – | –
9 | CC(=O)c1ccc(Nc2nc(SC(C)C)nc(-c3ccccc3)c2C#N)cc1 | 111% | 97% | 82.1% | 101% | 86.2% | 88% | 42.3% | 96.4% | 91.5% | 95% | 100% | 94.9% | 103% | 89.7% | 90.6% | 92% | 81% | 95.7% | – | –
10 | CN(C)c1ccc(/C=C2\Cc3c(F)ccc(Br)c3C2=O)cc1 | 80.5% | 98.2% | 77% | 140% | 84.8% | 82% | – | 97.7% | 76% | 93.1% | 107% | 35.9% | 97.7% | 56.5% | 92.2% | 91% | 54.2% | 96.5% | 101 | 94.2%
11 | N=C1CC(=O)NN1C(=O)CSc1nc2sc3c(c2c(=O)n1-c1ccc(Cl)cc1)CCCC3 | 97.8% | 93.5% | 70.1% | 150% | 94% | 87.4% | 91.3% | 103% | 94% | 102% | 104% | 103% | 98.2% | 94.5% | 94.5% | 115% | 83.8% | – | 122 | –
12 | N#Cc1ccc(/C=N/NC(=O)c2[nH]c3ccc(Br)cc3c2-c2ccccc2)s1 | 25% | 42.1% | 36% | 102% | 18.2% | 18.3% | – | 4.12% (active) | 7.7% (active) | -7.36% (active) | 54.5% | 54.6% | 22.6% | 17.3% | 23.3% | 9.75% (active) | 58.8% | 2.33% (active) | 33.3 | 9.74% (active)
13 | C=CCn1c(SCC(=O)c2ccc(Br)cc2)nnc1-c1c[nH]c2ccccc12 | 92.8% | 95.6% | 68.4% | 134% | 88.3% | 90.2% | – | 91.2% | 88.7% | 98.8% | 96.8% | 109% | 113% | 86.7% | 106% | 98.8% | 97% | 94.7% | 110 | 97.9%
14 | C=CCSc1ccc2c(c1)C(N1CCNCC1)=Nc1ccccc1O2 | 79.7% [8.25 µM] | 77.3% [8.25 µM] | 62.1% [8.25 µM] | 85% [8.25 µM] | 70.3% [8.25 µM] | 58.8% [8.25 µM] | 75.1% [8.25 µM] | 49.9% [8.25 µM] | 14.4% [8.25 µM] | – | 85.4% [8.25 µM] | 83.1% [8.25 µM] | 88.2% [8.25 µM] | 63.1% [8.25 µM] | 72.1% [8.25 µM] | 87.9% [8.25 µM] | 71.3% [8.25 µM] | – | – | –
15 | C#Cc1nc(C2=C(C)C(O)CC2)cs1 (centres undefined) | 113% | 101% | -66.1% (active) | 151% | 94.7% | 110% | – | 95.1% | 78.7% | 97.4% | 120% | 115% | 89% | 5.36% (active) | 104% | 35.9% | 92% | 107% | 120 | 102%
16 | CCOC(=O)c1c(Nc2ccccc2)nn2c(N)c(C#N)c(-c3ccc(F)cc3)nc12 | 83.1% | 95.9% | 78.9% | 109% | 81.6% | 91.2% | – | 46% | 65% | 70.4% | 108% | 87% | 93.2% | 93.1% | 79.6% | 97.4% | 64.6% | 97.4% | 110 | 68%
17 | O=C1[C@H]2Cc3c([nH]c4ccccc34)[C@@H](c3ccc(Br)cc3)N2C(=O)CN1C1CCN(Cc2ccccc2)CC1 | 35.5% | 12.9% | 38.5% | 64.3% | 30.6% | 44.9% | 61% | 12.7% | -10.6% (active) | 3.9% (active) | 65% | 48.3% | – | 18.7% | 36.7% | – | 19.3% | 41.6% | 68.1 | –
